KCNQ2 block = KCNQ2 (rat) channel inhibition. O88943. AID 2156. hit rate 1.1% among 310,000. B-score at 10 µM. CHO-K1 KCNQ2, FluxOR thallium flux, 20 min; stronger effect = lower value;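 active = fluorescence ratio B-score at most minus 3 library SDs, with starting brightness B-score within 2 library SDs, cut at about -5.5 in these data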
KCNQ2 pot = enhances the rat KCNQ2 potassium channel | B-score at 10 µM | AID 2239 | O88943 | hit rate 0.54% among 310,000 | CHO-K1 KCNQ2, FluxOR thallium flux fluorescence; stronger effect = higher value;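 active = fluorescence ratio B-score at least 3 SD of library B-scores, with initial fluorescence B-score within 3 of them, cut at about 5.3 in these data; same plate scores as AID 2156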;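 also: B-score of peak minus minimum over baseline fluorescence ratio after K+ and Tl+ stimulus; positive B-score means potentiation of KCNQ2 with more thallium influx and brighter signal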
Kir21 confirm = confirmation of mouse Kir2.1 potassium channel inhibitors. Tl flux remaining, % of negative control (stronger effect = lower value), % at 10 µM. shares compounds with KCNQ2 pot. Kir2.1-expressing cells, FluxOR thallium flux fluorescence; stronger effect = lower value. AID 2032. hit rate 41% among 2,300;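 active = Primary-screen hit whose thallium flux fell at least 3 control SD below untreated wells in both duplicates, with normal baseline fluorescence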;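 also: 0% = blank wells without stimulus and 100% = stimulated no-compound controls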
HEK293 Tl flux = alters thallium flux in parental HEK293 cells, Kir2.1 counter-screen; shares compounds with KCNQ2 pot; FluxOR thallium flux fluorescence; 0% = unstimulated blank wells; FluxOR signal as % of negative control (100 = no effect), % at 10 µM; hit rate 19% among 2,300;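 active = dye signal at least 3 control SD above or below untreated wells in both duplicates, raw fluorescence within 3, either direction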;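 also: percent is based on the flux ratio of peak minus minimum fluorescence over baseline F0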
CHO-K1 Tl ctr = parental CHO-K1 activity in KCNQ2 potentiator counter-screen | shares compounds with KCNQ2 pot | parental CHO-K1 cells, FluxOR thallium flux fluorescence; zero = vehicle mean+3SD, 100% = vehicle-minus-blank window | activity increase over 3SD of controls, % at 10 µM | hit rate 43% among 1,200;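 active = signal rise of at least 3 SD above the untreated control mean, in both duplicate wells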;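 also: counter screen of KCNQ2 potentiator hits so any rise reflects channel-independent effects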
KCNQ1 pot spec = tests whether KCNQ2 potentiators also act on human KCNQ1; shares compounds with KCNQ2 pot; CHO KCNQ1 stable, FluxOR thallium flux fluorescence; beyond 3SD, as % of vehicle-control signal; activation over 3SD threshold, % at 10 µM; hit rate 28% among 1,200;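 active = fluorescence ratio rise of at least 3 SD of vehicle wells above their mean, in both replicate wells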;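 also: 0% = vehicle mean plus 3 SD and 100% = vehicle minus unstimulated blank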
KCNQ2 pot conf = rat KCNQ2 channel potentiator confirmation | shares compounds with KCNQ2 pot | CHO-KCNQ2 cells, FluxOR thallium flux fluorescence | potentiation, less the hit threshold, % at 10 µM | hit rate 68% among 1,200;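 active = fluorescence ratio rising 3 SD or more over the vehicle control mean in both replicates, plus primary screen hit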;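 also: peak minus minimum thallium fluorescence divided by baseline after K/Tl stimulus; 0% = vehicle mean plus 3 SD and 100% = vehicle minus unstimulated blank difference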
Kir21 spec = tests whether KCNQ2 potentiators also affect mouse Kir2.1. HEK293 Kir2.1, FluxOR thallium flux fluorescence. hit rate 2% among 1,200. shares compounds with KCNQ2 pot. activity over 3SD threshold, % at 10 µM;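 active = fluorescence ratio rise of at least 3 SD above the vehicle-control mean, seen in both replicates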;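 also: 0% = vehicle mean plus 3 SD and 100% = vehicle minus no-stimulus blank window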
KCNQ2 W236L pot = KCNQ2 potentiators acting on retigabine-insensitive rat KCNQ2 W236L mutant | shares compounds with KCNQ2 pot | CHO KCNQ2-W236L, automated patch clamp current | current increase over 3SD of negative controls (%), stronger effect = higher value, % at 25 µM | hit rate 10% among 940 | AID 2558;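 active = current increase at least 3 SD of the untreated controls above them in both duplicate recordings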
Target sequence (O88943 whole entry W236L, looked up): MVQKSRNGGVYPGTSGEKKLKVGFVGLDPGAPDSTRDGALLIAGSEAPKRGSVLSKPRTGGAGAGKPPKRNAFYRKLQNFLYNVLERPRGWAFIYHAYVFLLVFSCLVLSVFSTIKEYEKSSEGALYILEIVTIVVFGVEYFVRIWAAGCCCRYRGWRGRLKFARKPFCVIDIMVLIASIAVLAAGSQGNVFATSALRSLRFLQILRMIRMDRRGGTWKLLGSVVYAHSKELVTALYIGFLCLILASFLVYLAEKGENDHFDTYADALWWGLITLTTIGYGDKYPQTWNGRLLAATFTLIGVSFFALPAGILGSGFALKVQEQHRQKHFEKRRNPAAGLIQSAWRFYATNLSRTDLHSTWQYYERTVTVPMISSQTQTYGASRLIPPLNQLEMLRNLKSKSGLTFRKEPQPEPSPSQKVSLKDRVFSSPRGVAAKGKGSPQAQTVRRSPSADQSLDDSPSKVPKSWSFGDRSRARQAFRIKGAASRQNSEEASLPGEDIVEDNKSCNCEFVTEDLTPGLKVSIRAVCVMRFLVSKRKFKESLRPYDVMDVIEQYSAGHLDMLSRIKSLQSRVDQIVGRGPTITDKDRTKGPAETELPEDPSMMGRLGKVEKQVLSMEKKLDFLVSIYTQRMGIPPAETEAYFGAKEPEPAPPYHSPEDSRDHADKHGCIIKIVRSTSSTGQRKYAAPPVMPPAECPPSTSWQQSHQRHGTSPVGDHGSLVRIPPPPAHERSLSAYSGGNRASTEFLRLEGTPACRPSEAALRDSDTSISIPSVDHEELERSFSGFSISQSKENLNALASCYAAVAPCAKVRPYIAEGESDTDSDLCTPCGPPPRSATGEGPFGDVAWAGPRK
Starred values were filed as active, the others as inactive; i = inactive; . = no result given. The list is not random: actives were taken first. Their share in the collection is about 1.6%.

SMILES	KCNQ2 block	KCNQ2 pot	Kir21 confirm	HEK293 Tl flux	others
O=C(C1CC1)N1CCc2sccc2C1c1ccc(Cl)cc1 (centres undefined)	i	.	.	.
Cc1nn(-c2ccccc2)c(Cl)c1/C=C1\SC(=S)NC1=O	i	12.9*	i	411.5%*	CHO-K1 Tl ctr=-1.4;KCNQ1 pot spec=-13.8;KCNQ2 pot conf=214.6*;Kir21 spec=-13.2;KCNQ2 W236L pot=i
O=c1c2ccccc2nc(-c2ccccc2)n1O	i	0.66	.	.
COc1cccc(NC(=O)C2CCOC2=O)c1 (centres undefined)	i	0.97	.	.
NC(=O)c1ccc(N2CCN(S(=O)(=O)c3ccccc3)CC2)c([N+](=O)[O-])c1	i	0.85	.	.
O=C(NCc1ccc(Cl)cc1Cl)Nc1ccccc1	i	10.7*	i	i	CHO-K1 Tl ctr=-3.4;KCNQ1 pot spec=4.9*;KCNQ2 pot conf=29.2*;Kir21 spec=-33.9;KCNQ2 W236L pot=9.9%*
O=C(CN1CCN(c2ccc(Cl)cc2)CC1)Nc1cccc(F)c1	i	.	.	.
O=C1C=CC(=O)C(C2=C3C(=O)N(CCc4ccccc4)CC(=O)N3CCC2)=C1	i	0.29	69.0%*	69.0%*
CCOC(=O)c1c(-c2ccc(C)o2)csc1NC(=O)CN1CCOCC1	i	.	.	.
CCS(=O)(=O)c1ncc(Cl)c(C(=O)Nc2ccc(S(=O)(=O)N(C)c3ccccc3)cc2)n1	i	.	.	.
Cc1ccc2c(c1)N(Cc1ccc3c(c1)OCO3)C(=O)C(C)O2 (centres undefined)	i	.	.	.
Cc1ccccc1-c1nc(CN2CCCC(C(=O)NCCCN3CCOCC3)C2)c(C)o1 (centres undefined)	i	0.91	.	.
COc1ccccc1/C=C/CN1CCCC(CO)(Cc2cccc(Cl)c2)C1 (centres undefined)	i	.	.	.
CCCCN(C(=O)c1ccc(C)c(S(=O)(=O)N2CCOCC2)c1)c1c(N)n(CCCC)c(=O)[nH]c1=O	i	.	.	.
COc1cc(NC(=O)CN2CCN(c3ccccn3)CC2)cc(OC)c1OC	i	.	.	.
CN(NS(=O)(=O)c1ccc(Cl)cc1)c1ncc(C(F)(F)F)cc1Cl	i	3.35	57.5%*	i
Cc1cc(C)n(C(=O)CNC(=O)c2cccc(F)c2)n1	i	2.33	.	.
COc1ccccc1NC(=O)c1cnc(SCC(=O)NCCc2ccccc2)n(C)c1=O	i	.	.	.
Cc1cc(-n2c(C)cc(C(=O)CSc3nnnn3-c3ccccc3)c2C)no1	i	2.95	.	.
CCc1ccc(C(C)NC(=S)NC2CCCCC2)cc1 (centres undefined)	i	19.9*	i	i	CHO-K1 Tl ctr=14.7*;KCNQ1 pot spec=7.8*;KCNQ2 pot conf=72.5*;Kir21 spec=-50.0;KCNQ2 W236L pot=i
Cc1ccc(NC(=O)NCCCc2ccccc2)cc1	i	6.27*	i	i	CHO-K1 Tl ctr=5.9*;KCNQ1 pot spec=71.4*;KCNQ2 pot conf=-2.7;Kir21 spec=-35.9;KCNQ2 W236L pot=i
N/C(=N\OC(=O)CC1CCCCC1)c1ccc(Br)cc1	i	.	.	.
O=C(NCCCNC(=O)c1ccc(F)cc1)c1ccc(F)cc1	i	0.9	.	.
Cc1c(/C(O)=C2/C(=O)C(=O)N(Cc3cccnc3)C2c2ccccn2)cnn1-c1ccccc1 (centres undefined)	i	.	.	.
CCC(=O)c1ccc(OCC(=O)Nc2ccccc2N2CCCCC2)cc1	i	0.6	.	.
Fc1ccc(-c2cc(C(F)(F)F)nc(-n3cncn3)n2)cc1	i	6.24*	i	i	CHO-K1 Tl ctr=-11.1;KCNQ1 pot spec=-11.4;KCNQ2 pot conf=19.1*;Kir21 spec=-14.3;KCNQ2 W236L pot=i
CC(C)(C)c1ccccc1OCCOCCNCc1ccccc1	i	.	.	.

Bioassay records: PubChem, Johns Hopkins Ion Channel Center
